An excerpt weighted towards active compounds, which were near 20% of everything screened.
Shiga inhibitor – inhibitors of Shiga toxin in Vero cells | Vero cells, Shiga toxin protein synthesis inhibition reporter | inhibition, % at 38.7 µM | 290,000 tested, 9.2% active | AID 2315; in the data active = inhibition mostly above about 28%, no sharp cut-off; inactive = mostly below about 43%; note: 0% is about no effect
HCMV antiviral – inhibitors of human cytomegalovirus; HFF cells, HCMV-luciferase reporter, 72 h; hits give low values; activity change, negative = inhibition, % at 57.5 µM; 410,000 tested, 4.5% active; AID 1259415; in the data active = activity change below about -60%; inconclusive = no clear call, values can overlap the other calls; inactive = above about -39%; note: % is set by controls: 0 for no effect and ±100 for the full control effect
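Human foreskin fibroblasts infected with luciferase-reporter HCMV at MOI 1 PFU/cell, compounds at two doses. Luciferase measured 72 h post infection; normalized to buffer-only basal and Salinomycin (10uM) controls.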
Cycloheximide cs – counter-screen for Shiga toxin inhibitors: cycloheximide protein synthesis inhibition; cell reporter, cycloheximide protein synthesis inhibition counterscreen; max response, %; 300,000 tested, 12% active; in the data active = max response mostly above about 13%, no sharp cut-off; inactive = mostly below about 14%; note: read at 38.3 µM for the half of the compounds with a filed dose; 0% is about no effect
Pf growth 96h – inhibits malaria parasite growth, 96 h; P. falciparum luciferase reporter growth, 96 h; Potency, µM (top dose mostly 28.7 µM), without a hit: top-dose activity change, negative = inhibition, actives largely listed as inhibitors; 320,000 tested, 6.9% active; note: potency is the fitted concentration of half-maximal effect; % is set by controls: 0 for no effect and ±100 for the full control effect
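Two parasite generations (96 h, 37 C, 5% CO2) of compound exposure in infected erythrocytes (0.05% parasitemia, 2% hematocrit). Luciferase-reporter P. falciparum; decreased luminescence indicates inhibited growth, aimed at apicoplast-acting delayed death.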
Pf growth 48h – P. falciparum growth inhibition at 48 hours (one generation); 310,000 tested, 5.9% active; P. falciparum luciferase growth in erythrocytes, 48 h; Potency, µM (top dose mostly 28.7 µM), inactives show at the highest dose activity change, negative = inhibition, usual class: inhibitors; note: potency is the fitted concentration of half-maximal effect; % is set by controls: 0 for no effect and ±100 for the full control effect
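Firefly luciferase activity from engineered P. falciparum reports growth; inhibitors lower the luminescent signal. Cultures contained 2% hematocrit erythrocytes at 0.1% final parasitemia.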
* marks the source's active call; other numbers are inactive results; ? = inconclusive; / = no result given; + = active, no number; [ ] = remark or other dose. Unless noted, calls come from the whole dose curve; as a rule, active = well fitted inhibition curve with a large enough effect; inconclusive = small, poorly fitted or top-dose-only effect, or another doubt; inactive = no such curve, though single readings can be large or run the other way.

SMILES	Shiga inhibitor	HCMV antiviral	Cycloheximide cs	Pf growth 96h	Pf growth 48h
CCN1C(=O)[C@@H]2[C@H](C1=O)[C@@H]1C(=O)Nc3ccccc3C(=O)N1[C@@H]2c1ccc(Br)cc1	/	-21	/	?	?
C(=N\Nc1nc2ccccc2[nH]1)/c1cccc2cccnc12	79*	-101*	47*	1.7µM*	1.7µM*
Cc1ccccc1C(=O)NNC(=O)c1ccc(Br)cc1	84*	11	42*	-14%	161%
O=C1CN(CC(=O)N2CCOCC2)c2ccccc2O1	98*	/	34*	45%	?
Cc1coc2c(C)c3oc(=O)c(CC(=O)NCc4ccccc4)c(C)c3cc12	/	-15	/	/	/
CCOc1cccc(C(=O)Nc2cccc(-c3nnc(-c4ccc(C)cc4)o3)c2)c1	8	-70*	0	/	?
CCN(CC)CCC(c1ccc(N(C)C)cc1)c1c(OC)cc(OC)c2c(-c3ccccc3)cc(=O)oc12 (centres undefined)	-19	18	-10	3.7µM*	8.3µM*
COc1ccc(CC(=O)NNC(=S)NC(=O)c2cccnc2)cc1	2	23	2	17%	-9%
CCSc1nc2cc(OC)c(OC)cc2c(=O)n1CC	6	-21	-3	16%	-3%
Nc1ccc(S(=O)(=O)Nc2nccc(/C=C/c3ccccc3F)n2)cc1	-8	-6	-1	-63%[5.75 µM]	-17%
O=C(O)c1ccc(C=NN2CCCCCC2)cc1	/	21	/	/	/
Oc1ccc(/C=N/Nc2nc(-c3cccnc3)nc3ccccc23)c(O)c1	41*	-26	53*	?	9.3µM*
O=C(O)c1ccc(CN2CCCCC2)o1	16	-68*	-7	?	5%
Cc1cc(NCc2ccc3c(c2)OCO3)n2nc(C)nc2n1	16	9	-2	0.37µM*	-4%
CC1(C)Oc2nc3ccccc3n2/C1=C\C#N	-9	10	1	?	?
Fc1cccc(NC(=S)NCCc2ccccc2)c1	96*	-79*	45*	222%	12%
CCOC(=O)c1[nH]c(C)c(CCC(=O)N2CCN(c3ccc(OC)cc3)CC2)c1C	/	0	/	/	/
COCCn1cnnc1SCC(=O)Nc1cccc(S(=O)(=O)N(C)c2ccccc2)c1	1	-25	5	?	?
Cc1ccc(S(=O)(=O)NC(=O)ON=Cc2ccc3c(c2)OCO3)cc1	/	-98*	/	/	/
COCCNC(=O)CN(C(=O)CCC(=O)Nc1ccccn1)c1ccc(C)c(C)c1	/	20	8	9.3µM*	-18%
O=C(CCS(=O)(=O)c1ccc(Br)cc1)NCc1ccc(F)cc1	-13	3	17	10µM*	41%
c1cncc(C(c2nnnn2C2CCCCC2)N2CCCCC2)c1 (centres undefined)	-5	-5	-1	-4%	15µM*
COc1cc2c(cc1OC)CN(C(=O)/C=C/c1cc(OC)c(OC)c(OC)c1)CC2	-5	58	4	4.7µM*	2.6µM*
CCn1c(SCC(=O)Nc2ccc3c(c2)oc2ccccc23)nnc1-c1ccc(N)cc1	39	?	35*	?	/
CC(Oc1ccc(Cl)cc1)c1ccc(C#N)c(=O)[nH]1 (centres undefined)	-12	-13	9	28%	-10%
SMILES	Shiga inhibitor	HCMV antiviral	Cycloheximide cs	Pf growth 96h	Pf growth 48h
CC(C)(C)C1CCc2c(sc3c2C(=O)NC(c2ccco2)N3)C1 (centres undefined)	74*	-5	34*	/	-6%
COc1ccccc1NS(=O)(=O)c1cc(N/C(=N\S(=O)(=O)c2ccccc2)c2ccc(F)cc2)ccc1Cl	-4	-5	4	13µM*	9.3µM*
O=[N+]([O-])c1cccc(/C=C2\CCC(/C=N/Nc3ccc4ccccc4n3)=C2N2CCOCC2)c1	-3	?	17*	0.41µM*	?
OCC1O[C@H](Oc2ccc(O)cc2)C(O)C(O)C1O (some centres undefined)	/	/	/	-13%	2%
CCN(C(=O)CSc1nc2ncccc2[nH]1)c1ccc(C(C)C)cc1	/	-17	/	/	/
O=C(c1ccco1)N1CCN(C(c2ccc(Cl)cc2)c2nnnn2Cc2ccccc2)CC1 (centres undefined)	15	19	13*	10µM*	12µM*
COc1ccc(-n2c(C)c(C(C)=O)c3cc(OC(=O)c4ccc(C)cc4)ccc32)cc1	/	-75*	/	/	/
COc1ccccc1C(=O)Nc1nnc2n1CCS2	/	52	/	/	/
COc1ccc(CC2(CO)CCN(Cc3cccnc3)CC2)cc1	33	4	38*	-18%	10µM*
Cc1ccc2cc(CCNC(=O)c3cccs3)c(=O)[nH]c2c1	38	-14	25*	-19%	72%
O=C(NCCc1c[nH]c2ccccc12)Nc1ccccc1C(F)(F)F	/	-17	/	/	/
CC(=O)Nc1cccc(C(=O)NCCc2ccco2)c1	78*	85	26*	88%	119%
CCn1c(O)c(N=NC(=O)c2cccs2)c2ccccc21	14	4	7	?	?
Cc1ccc(NC(=O)C(=O)NCC(c2ccc3c(c2)OCO3)N2CCOCC2)c(C)c1 (centres undefined)	/	1	/	/	/
Cc1ccc(-c2nnc(Nc3ccc(Br)cc3)c3ccccc23)cc1S(=O)(=O)N1CCN(C)CC1	/	-40	/	/	/
CC(C)c1ccc(/C=N/NC(=O)c2cccc(Cl)c2)cc1	+	70	49*	?	8%
Cc1ccc(Nc2ncnc3sc(C)c(C)c23)cc1	79*	53	24*	9.3µM*	113%
Cc1ccc2[nH]c3c(NCc4ccccc4)ncnc3c2c1	80*	?	39*	?	?
Cn1cccc1/C=N/N1CCN(c2ccccc2)CC1	130*	-39	41*	56%	0%
COc1ccc(CCNC(=O)CN2C(=O)C3(OCCCO3)c3ccccc32)cc1OC	10	22	-1	?	0%
CC(C)(C)n1nnnc1C(c1cccs1)N(Cc1ccccc1)Cc1cccnc1 (centres undefined)	1	-39	-1	-21%	?
O=C(COC(=O)c1c(F)cccc1F)NCCNC(=O)COC(=O)c1c(F)cccc1F	-13	-3	-5	19%	19%
Cc1ccc(Sc2nnc(-c3ccccc3)cc2C#N)cc1	36	29	6	/	?
N#Cc1ccsc1NC(=O)CSc1ncnc2ccccc12	12	65	15*	/	-2%
O=C(NCSc1ccnc(SCNC(=O)c2ccc(F)cc2)n1)c1ccc(F)cc1	10	-21	-1	23%	10%
CCC(C)NC(=O)CN1C(=O)c2cccnc2Oc2ccc(C)cc21 (centres undefined)	/	18	/	/	/

Bioassay records as filed in PubChem.
